# PubChem BioAssay (NCATS)
# Records with an inconclusive call do not appear. Where a call stands in place of a potency, no number is given. Values without a mark were called inactive. Activity calls are given as the source filed them. Calls follow the shape of the dose curve; as a rule, active = well fitted curve in the direction sought with a large enough effect; inconclusive = small, poorly fitted or top-dose-only effect, or another doubt; inactive = no such curve, though single readings can be large; an effect the other way counts as inactive or inconclusive.
# Tests used:
# [1] = qHTS of pediatric cancer cell lines to identify multiple opportunities for drug repurposing: Primary screen for SK-N-SH cells (AID 1347098); also: nearly all actives have a fitted effect of over 65% in size
# Procedure, shortened: (§1)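 Cells (500-1,000/well) rested 5 h, then received compounds for 48 h; metabolically active cells were measured by CellTiter-Glo luminescence. Final concentrations spanned up to 46 µM (MIPE, 11-point) or 0.59 nM-46 µM (NPC, 8-point) in primary screens, 11-point in follow-ups.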
# [2] = qHTS of pediatric cancer cell lines to identify multiple opportunities for drug repurposing: Primary screen for NB1643 cells (AID 1347099); also: nearly all actives have a fitted effect of over 50% in size
# Procedure, shortened: (§2)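 CRCs from 8- or 11-point titrations (lowest final 0.59 nM NPC, 0.78 nM MIPE). Cell viability: CellTiter-Glo after 48 h incubation, 15 min room-temperature development, luminescence imaging.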
# [3] = qHTS of pediatric cancer cell lines to identify multiple opportunities for drug repurposing: Primary screen for LAN-5 cells (AID 1347100)
# Procedure, shortened: (§3)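 Cells (500-1,000/well) in growth media were settled 5 h at 37 degrees C, then given compounds for 48 h. Viability was read as CellTiter-Glo luminescence. Primary runs used MIPE at 11 points (0.78 nM-46 µM) and NPC at 8 points (0.59 nM-46 µM); follow-ups used 11 points.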
# [4] = qHTS of pediatric cancer cell lines to identify multiple opportunities for drug repurposing: Primary screen for BT-12 cells (AID 1347101); also: nearly all actives have a fitted effect of over 25% in size
# Procedure, shortened: as §1
# [5] = qHTS of pediatric cancer cell lines to identify multiple opportunities for drug repurposing: Primary screen for Rh18 cells (AID 1347102); also: nearly all actives have a fitted effect of over 65% in size
# Procedure, shortened: as §3
# [6] = qHTS of pediatric cancer cell lines to identify multiple opportunities for drug repurposing: Primary screen for OHS-50 cells (AID 1347103); also: nearly all actives have a fitted effect of over 40% in size
# Procedure, shortened: as §1
# [7] = qHTS of pediatric cancer cell lines to identify multiple opportunities for drug repurposing: Primary screen for RD cells (AID 1347104); also: nearly all actives have a fitted effect of over 55% in size
# Procedure, shortened: as §2
# [8] = qHTS of pediatric cancer cell lines to identify multiple opportunities for drug repurposing: Primary screen for MG 63 (6-TG R) cells (AID 1347105); also: nearly all actives have a fitted effect of over 50% in size
# Procedure, shortened: as §2
# [9] = qHTS of pediatric cancer cell lines to identify multiple opportunities for drug repurposing: Primary screen for control Hh wild type fibroblast cells (AID 1347106); also: nearly all actives have a fitted effect of over 55% in size
# Procedure, shortened: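 Viability after 48 h compound treatment at 37C, 500-1,000 cells/well, read as ATP luminescence with CellTiter-Glo. Primary screens used 11-point (MIPE, 0.78 nM-46 µM) or 8-point (NPC, 0.59 nM-46 µM) final concentrations; follow-up screens used 11-point dilutions.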
# [10] = qHTS of pediatric cancer cell lines to identify multiple opportunities for drug repurposing: Primary screen for Rh30 cells (AID 1347107); also: nearly all actives have a fitted effect of over 75% in size
# Procedure, shortened: as §3
# Potency is read from the fitted curve at half-maximal effect.
Structure (SMILES),Potency [1],Potency [2],Potency [3],Potency [4],Potency [5],Potency [6],Potency [7],Potency [8],Potency [9],Potency [10]
C[C@]12CCC3=C4CCC(=O)C=C4CC[C@@H]3[C@H]1CC[C@@]2(O)CC#N,inactive,inactive,inactive,inactive,inactive,inactive,inactive,inactive,inactive,inactive
C[C@@H](O)[C@H]1C(=O)N2C(C(=O)OCOC(=O)C(C)(C)C)=C(SC3CN(C4=NCCS4)C3)[C@H](C)[C@H]12,inactive,inactive,inactive,inactive,,inactive,inactive,inactive,inactive,inactive
C[C@@H]1CC=CC=CC=CC=C[C@@H](O[C@@H]2O[C@H](C)[C@@H](O)[C@H](N)[C@H]2O)C[C@@H]2O[C@](O)(C[C@@H](O)C[C@@H]3O[C@@H]3C=CC(=O)O1)C[C@H](O)[C@@H]2C(=O)O,inactive,inactive,inactive,15.3 µM (active),,9.68 µM (active),,,inactive,
CO[C@H]1/C=C\O[C@@]2(C)Oc3c(C)c(O)c4c(O)c(c(C=NN5CCN(C6CCCC6)CC5)c(O)c4c3C2=O)NC(=O)C(C)=CC=C[C@H](C)[C@H](O)[C@@H](C)[C@@H](O)[C@@H](C)[C@H](OC(C)=O)[C@H]1C,0.0961 µM (active),0.0105 µM (active),0.001 µM (active),0.137 µM (active),0.118 µM (active),0.193 µM (active),0.209 µM (active),0.59 µM (active),,
C[C@@H]1O[C@@H](O[C@H]2CC[C@@]3(C)[C@H](CC[C@@H]4[C@H]3C[C@@H](O)[C@]3(C)[C@@H](C5=CC(=O)OC5)CC[C@]43O)C2)C[C@H](O)[C@@H]1O[C@H]1C[C@H](O)[C@H](O[C@H]2C[C@H](O)[C@@H](O)[C@@H](C)O2)[C@H](C)O1 (stereo in doubt),0.555 µM (active),0.429 µM (active),0.241 µM (active),0.14 µM (active),,0.14 µM (active),0.121 µM (active),0.0679 µM (active),,
COc1ccc(CCC(=O)Nc2nc3ccc(Cl)cc3s2)cc1OC,9.61 µM (active),5.26 µM (active),inactive,inactive,inactive,,inactive,inactive,inactive,
Cc1cccc(-c2[nH]c(C(C)(C)C)nc2-c2ccc3c(c2)OCO3)n1,30.4 µM (active),11.8 µM (active),4.18 µM (active),7.69 µM (active),inactive,,9.35 µM (active),inactive,,inactive
O=C(NCCCCN1CCOCC1)c1cc2ccccc2o1,30.4 µM (active),inactive,inactive,inactive,inactive,,inactive,inactive,inactive,
CCOC(=O)[C@@H](N)CCC(=O)N[C@@H](CSCc1ccccc1)C(=O)N[C@@H](C(=O)OCC)c1ccccc1,inactive,inactive,inactive,inactive,inactive,inactive,inactive,inactive,inactive,inactive
Cc1[nH]c(C=C2C(=O)Nc3ccc(S(=O)(=O)N(C)c4cccc(Cl)c4)cc32)c(C)c1C(=O)N1CCN(C)CC1,30.4 µM (active),18.7 µM (active),9.35 µM (active),17.2 µM (active),23.5 µM (active),19.3 µM (active),29.6 µM (active),,inactive,18.7 µM (active)
Nc1[nH]nc2nnc(-c3c(-c4ccccc4)nn4ccccc34)cc12,4.29 µM (active),1.87 µM (active),6.62 µM (active),6.85 µM (active),,1.93 µM (active),11.8 µM (active),,,
OC[C@H]1O[C@@H](O[C@H]2[C@@H](O)[C@@](O)(CO)O[C@@H]2CO)[C@H](O)[C@@H](O)[C@@H]1O,inactive,inactive,inactive,inactive,inactive,inactive,inactive,inactive,inactive,inactive
Cn1c(=O)c(Oc2ccc(F)cc2F)cc2cnc(NC3CCOCC3)nc21,inactive,inactive,inactive,inactive,inactive,,inactive,,inactive,
CCC=CC[C@H]1C(=O)CC[C@@H]1CC(=O)OC,19.2 µM (active),inactive,inactive,inactive,,inactive,inactive,inactive,inactive,inactive
CN(C)CCN(C)C(=O)c1ccc(NC(=O)Nc2ccc(-c3nc(N4CCOCC4)c4ccn(CC(F)(F)F)c4n3)cc2)cc1,7.64 µM (active),0.418 µM (active),2.64 µM (active),3.06 µM (active),0.187 µM (active),,0.372 µM (active),0.187 µM (active),0.0526 µM (active),
CC(NCCc1ccc(O)cc1)C(O)c1ccc(O)cc1 (stereo not given),inactive,inactive,inactive,inactive,inactive,inactive,inactive,inactive,inactive,inactive
CC1(COc2ccc3c(c2)ncn3-c2ccc3cccc(N4CCC(N)CC4)c3n2)COC1,inactive,inactive,0.001 µM (active),6.11 µM (active),10.5 µM (active),,0.59 µM (active),,,inactive
